# Experimental data from the supplement of paper PMC7724964.
# T1: SPSB2 26-221 SPRY (domain begin residue: 26, domain end residue: 221), Q99619
# T1 chain: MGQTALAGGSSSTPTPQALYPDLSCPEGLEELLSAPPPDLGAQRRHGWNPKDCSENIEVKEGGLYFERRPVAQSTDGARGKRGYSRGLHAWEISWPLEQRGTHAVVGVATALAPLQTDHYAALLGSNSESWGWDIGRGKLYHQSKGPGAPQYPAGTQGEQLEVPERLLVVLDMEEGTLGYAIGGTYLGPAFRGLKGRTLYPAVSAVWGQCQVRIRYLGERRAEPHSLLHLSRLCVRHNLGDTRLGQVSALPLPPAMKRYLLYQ
# T2: SPRED3 1-117 WH1 (domain begin residue: 1, domain end residue: 117), Q2MJR0
# T2 chain: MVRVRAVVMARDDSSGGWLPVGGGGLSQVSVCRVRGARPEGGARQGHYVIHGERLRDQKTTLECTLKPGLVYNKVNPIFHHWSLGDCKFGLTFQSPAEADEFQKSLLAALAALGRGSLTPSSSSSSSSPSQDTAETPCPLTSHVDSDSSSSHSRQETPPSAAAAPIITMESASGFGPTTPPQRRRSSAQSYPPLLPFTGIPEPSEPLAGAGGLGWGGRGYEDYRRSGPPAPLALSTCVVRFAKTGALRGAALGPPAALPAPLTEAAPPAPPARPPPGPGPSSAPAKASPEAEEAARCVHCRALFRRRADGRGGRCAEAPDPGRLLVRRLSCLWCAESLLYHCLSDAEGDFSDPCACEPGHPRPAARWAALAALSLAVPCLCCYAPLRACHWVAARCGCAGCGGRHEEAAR
# Molecular target: T1, SPSB2 26-221 SPRY (domain begin …
# Assay: phage ELISA signal ratio (GST-PRM binding over GST background); higher = stronger binding of peptide-phage to the PRM
# Outline: (§1)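 Human peptide recognition domains were expressed in 96-well plates as fusions to the C-terminus of glutathione S-transferase (GST) and selected against an M13 phage library displaying randomized hexadecapeptides, cysteine-free and glycine-flanked, on the gene-8 major coat protein. Five selection rounds were run, and approximately 48 individual clones from rounds 4 and 5 were tested by phage ELISA. Each value is the ELISA signal on the GST-domain fusion divided by the signal on GST alone. Positive clones were sequenced.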
row,Binder,phage ELISA signal ratio
1,DFNNNTGPRLAAETIV,11.5
2,RSDYARDANGNMVVEF,21.3
3,YYLDENQNWISEGFLW,12.1
4,IVDTYWAMENNNVGTV,29.6
5,PWHARDMNGNWTQRIE,12.3
6,MGQLQDMQNNNWVPIV,33.8
7,AHFELMNNNWLVPEFW,30.8
8,YFYLDSNNNQVIPSSV,21.9
9,WREEPHFHRDENGNII,28.9
10,ERVMDLNGNWITKSVA,10.8
11,MEVFDMNGNYPVRSRT,25
12,YEEFLDLNSNLQGLKT,12.3
13,WLAQDYNNNHMWLDWK,27.1
14,AGPDWNHNRLTFNHPQ,35.2
15,VVYTGVDHNGNMYPVR,9.45
16,MVDLNGNTYSESMVAV,33.8
17,GFLDPNQNIVRETLIL,34.2
18,NTMWFDLWDINNNPLS,32.3
19,FEEMELVGDLNNNMMP,32.8
20,TGENNNVMPPHLSEHV,11.7

# Molecular target: T2, SPRED3 1-117 WH1 (domain begin residue: …
# Assay: as above
# Outline: as §1
row,Binder,phage ELISA signal ratio
1,DPGWYWEPAMLEAEWA,28.4
2,NDQYTWSQVHQGWLPL,26.5
3,DVWYTTSESIIQYMQS,27.7
4,WTWMGDEEVFYHESLL,23.8
5,VTPQEMWEEYIATLQI,23.4
6,HEMFLWDGETVMQVWW,20.8
7,EPDYGTAWFQHMMQEW,31
8,MWMWDGMQVVHLFEQY,20.5
9,EQWWHTPQSVQAWINS,19.5
